# Tests used:
# Assay in all cases: DAPPL (digital affinity profiling via proximity ligation, sequencing); 10 mM Tris-HCl pH 7.5, 50 mM NaCl, 1 mM DTT, 4% glycerol, room temperature, 30 min; GST-TFs on glutathione beads, 16-mer random dsDNA library, 0.1% formaldehyde crosslink after washing; high values mean tight binding
# Settings in all cases: protein: recombinant; tags: N-terminal GST; dsDNA, one strand shown
# ELF4 = ELF4 (Homo sapiens, UniProt Q99607 1-663)
# Summary of the method: (§1)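 Pools were built from human transcription factors expressed in yeast as GST fusions, captured on glutathione beads and DNA-barcoded, along with a tag-only sample. Incubation with 200 nmole of a 16-mer random double-stranded DNA library lasted 30 min at room temperature in Tris/NaCl/DTT/glycerol buffer, and was followed by washing, 0.1% formaldehyde crosslinking, proximity ligation, PCR amplification and Illumina NextSeq500 sequencing. Binding signal is the quotient of each hexamer's read frequency for a factor and its frequency for the tag-only sample.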
# ETV2 = biological target: T1, ETV2 (Homo sapiens, UniProt O00321 1-342)
# T1 sequence: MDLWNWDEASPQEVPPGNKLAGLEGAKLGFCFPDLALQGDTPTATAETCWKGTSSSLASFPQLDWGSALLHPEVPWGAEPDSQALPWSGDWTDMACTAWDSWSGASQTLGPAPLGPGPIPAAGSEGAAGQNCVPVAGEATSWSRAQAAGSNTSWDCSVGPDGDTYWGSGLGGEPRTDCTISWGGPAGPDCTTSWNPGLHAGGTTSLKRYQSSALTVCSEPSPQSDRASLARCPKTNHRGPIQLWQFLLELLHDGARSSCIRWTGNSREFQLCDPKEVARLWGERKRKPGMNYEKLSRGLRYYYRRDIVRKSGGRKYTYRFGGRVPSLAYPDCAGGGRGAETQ
# Summary of the method: as §1
# ELF3 = biological target: T2, ELF3 (Homo sapiens, UniProt P78545 1-371)
# T2 sequence: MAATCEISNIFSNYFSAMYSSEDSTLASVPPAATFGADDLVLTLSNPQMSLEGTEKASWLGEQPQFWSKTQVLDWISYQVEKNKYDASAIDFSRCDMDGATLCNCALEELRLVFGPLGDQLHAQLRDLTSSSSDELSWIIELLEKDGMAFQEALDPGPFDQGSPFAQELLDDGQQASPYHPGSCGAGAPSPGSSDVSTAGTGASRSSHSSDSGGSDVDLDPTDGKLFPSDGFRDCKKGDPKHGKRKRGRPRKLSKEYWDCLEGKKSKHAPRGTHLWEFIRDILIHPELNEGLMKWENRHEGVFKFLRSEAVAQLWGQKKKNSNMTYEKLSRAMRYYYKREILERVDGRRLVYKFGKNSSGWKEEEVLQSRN
# Summary of the method: as §1
# ETV1 = ETV1 (Homo sapiens, UniProt P50549 1-477)
# Sequence of ETV1 (P50549 whole entry): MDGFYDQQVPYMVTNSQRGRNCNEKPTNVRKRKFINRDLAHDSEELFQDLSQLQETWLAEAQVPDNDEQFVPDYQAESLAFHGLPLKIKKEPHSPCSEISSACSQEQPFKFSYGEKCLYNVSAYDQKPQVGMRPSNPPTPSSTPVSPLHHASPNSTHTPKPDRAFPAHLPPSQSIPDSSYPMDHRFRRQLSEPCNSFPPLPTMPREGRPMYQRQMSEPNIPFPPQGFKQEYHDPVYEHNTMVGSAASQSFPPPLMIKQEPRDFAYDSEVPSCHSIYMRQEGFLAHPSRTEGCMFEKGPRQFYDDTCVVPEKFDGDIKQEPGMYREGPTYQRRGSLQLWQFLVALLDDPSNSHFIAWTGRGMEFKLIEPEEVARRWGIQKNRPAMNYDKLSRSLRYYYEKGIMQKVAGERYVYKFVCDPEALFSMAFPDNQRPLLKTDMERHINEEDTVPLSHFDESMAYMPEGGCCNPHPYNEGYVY
# Summary of the method: as §1
# ERF = biological target: T3, ERF (Homo sapiens, UniProt P50548 1-548)
# T3 sequence: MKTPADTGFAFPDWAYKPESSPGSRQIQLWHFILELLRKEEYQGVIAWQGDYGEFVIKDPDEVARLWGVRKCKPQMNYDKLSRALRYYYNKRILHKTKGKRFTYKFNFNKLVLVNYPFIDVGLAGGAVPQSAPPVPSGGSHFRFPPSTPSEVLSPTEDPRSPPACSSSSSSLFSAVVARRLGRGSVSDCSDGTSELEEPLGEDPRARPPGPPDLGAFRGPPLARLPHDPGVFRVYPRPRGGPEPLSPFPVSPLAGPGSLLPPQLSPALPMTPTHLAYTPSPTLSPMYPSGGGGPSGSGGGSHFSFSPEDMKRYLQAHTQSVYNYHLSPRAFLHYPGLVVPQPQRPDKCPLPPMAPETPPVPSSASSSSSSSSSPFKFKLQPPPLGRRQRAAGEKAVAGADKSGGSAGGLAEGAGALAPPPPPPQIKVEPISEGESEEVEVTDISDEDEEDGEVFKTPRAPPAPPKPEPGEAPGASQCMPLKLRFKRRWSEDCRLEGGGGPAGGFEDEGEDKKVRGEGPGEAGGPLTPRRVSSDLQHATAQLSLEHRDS
# Summary of the method: as §1
# ETV3L = biological target: T4, ETV3L (Homo sapiens, UniProt Q6ZN32 1-361)
# T4 sequence: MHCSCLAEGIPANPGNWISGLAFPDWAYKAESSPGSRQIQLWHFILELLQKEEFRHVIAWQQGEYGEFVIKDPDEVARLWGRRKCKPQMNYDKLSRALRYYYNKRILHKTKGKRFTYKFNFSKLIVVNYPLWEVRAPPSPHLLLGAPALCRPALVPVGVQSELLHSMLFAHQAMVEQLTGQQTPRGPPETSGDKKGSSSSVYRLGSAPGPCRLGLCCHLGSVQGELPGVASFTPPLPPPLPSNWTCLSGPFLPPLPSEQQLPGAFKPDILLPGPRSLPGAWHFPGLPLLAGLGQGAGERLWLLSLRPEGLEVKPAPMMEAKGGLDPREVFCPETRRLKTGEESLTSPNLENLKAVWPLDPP
# Summary of the method: as §1
# ETS2 = biological target: T5, ETS2 (Homo sapiens, UniProt P15036 1-469)
# T5 sequence: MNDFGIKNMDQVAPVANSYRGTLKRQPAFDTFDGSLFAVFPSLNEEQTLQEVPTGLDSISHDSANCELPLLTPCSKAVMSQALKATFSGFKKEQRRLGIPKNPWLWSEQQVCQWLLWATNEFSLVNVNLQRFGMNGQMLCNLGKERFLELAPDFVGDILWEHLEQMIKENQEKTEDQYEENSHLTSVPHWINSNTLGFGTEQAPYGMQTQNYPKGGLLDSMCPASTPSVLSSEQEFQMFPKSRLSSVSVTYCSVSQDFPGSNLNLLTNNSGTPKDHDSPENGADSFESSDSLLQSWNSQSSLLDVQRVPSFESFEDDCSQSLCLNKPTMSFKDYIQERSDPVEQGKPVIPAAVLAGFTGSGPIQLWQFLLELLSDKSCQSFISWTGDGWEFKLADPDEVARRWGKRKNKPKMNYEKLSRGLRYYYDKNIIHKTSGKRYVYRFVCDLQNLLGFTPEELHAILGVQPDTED
# Summary of the method: as §1
# ETV7 = biological target: T6, ETV7 (Homo sapiens, UniProt Q9Y603 1-341)
# T6 sequence: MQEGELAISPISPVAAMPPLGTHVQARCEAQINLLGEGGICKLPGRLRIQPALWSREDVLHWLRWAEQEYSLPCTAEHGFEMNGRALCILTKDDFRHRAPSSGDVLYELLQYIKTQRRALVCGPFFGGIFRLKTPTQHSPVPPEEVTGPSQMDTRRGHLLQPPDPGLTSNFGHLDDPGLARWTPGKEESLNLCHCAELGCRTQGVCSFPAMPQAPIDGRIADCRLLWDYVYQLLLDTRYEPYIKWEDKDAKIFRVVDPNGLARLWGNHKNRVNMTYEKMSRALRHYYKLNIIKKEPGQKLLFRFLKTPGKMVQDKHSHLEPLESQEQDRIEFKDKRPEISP
# Summary of the method: as §1
# ETV3 = biological target: T7, ETV3 (Homo sapiens, UniProt P41162-2 1-143)
# T7 sequence: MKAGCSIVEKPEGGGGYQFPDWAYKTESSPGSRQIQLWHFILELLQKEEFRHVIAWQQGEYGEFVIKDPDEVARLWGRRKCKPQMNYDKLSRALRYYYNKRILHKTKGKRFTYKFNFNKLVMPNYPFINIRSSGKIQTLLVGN
# Summary of the method: as §1
# ETV6 = ETV6 (Homo sapiens, UniProt P41212 1-452)
# Sequence of ETV6 (P41212 whole entry): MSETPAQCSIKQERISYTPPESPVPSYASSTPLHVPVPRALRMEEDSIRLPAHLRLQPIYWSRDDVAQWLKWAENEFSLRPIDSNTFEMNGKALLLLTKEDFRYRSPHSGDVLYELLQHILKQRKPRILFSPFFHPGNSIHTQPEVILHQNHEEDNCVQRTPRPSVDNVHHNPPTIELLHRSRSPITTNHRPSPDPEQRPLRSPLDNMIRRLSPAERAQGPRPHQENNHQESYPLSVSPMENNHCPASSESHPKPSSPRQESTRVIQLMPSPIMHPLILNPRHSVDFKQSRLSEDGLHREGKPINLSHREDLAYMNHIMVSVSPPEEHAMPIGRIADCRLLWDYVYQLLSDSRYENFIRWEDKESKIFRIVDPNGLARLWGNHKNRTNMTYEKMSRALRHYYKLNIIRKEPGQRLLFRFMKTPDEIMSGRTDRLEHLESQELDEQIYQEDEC
# Summary of the method: as §1
# Sequence of ELF4 (Q99607 whole entry, the tested form may be a part): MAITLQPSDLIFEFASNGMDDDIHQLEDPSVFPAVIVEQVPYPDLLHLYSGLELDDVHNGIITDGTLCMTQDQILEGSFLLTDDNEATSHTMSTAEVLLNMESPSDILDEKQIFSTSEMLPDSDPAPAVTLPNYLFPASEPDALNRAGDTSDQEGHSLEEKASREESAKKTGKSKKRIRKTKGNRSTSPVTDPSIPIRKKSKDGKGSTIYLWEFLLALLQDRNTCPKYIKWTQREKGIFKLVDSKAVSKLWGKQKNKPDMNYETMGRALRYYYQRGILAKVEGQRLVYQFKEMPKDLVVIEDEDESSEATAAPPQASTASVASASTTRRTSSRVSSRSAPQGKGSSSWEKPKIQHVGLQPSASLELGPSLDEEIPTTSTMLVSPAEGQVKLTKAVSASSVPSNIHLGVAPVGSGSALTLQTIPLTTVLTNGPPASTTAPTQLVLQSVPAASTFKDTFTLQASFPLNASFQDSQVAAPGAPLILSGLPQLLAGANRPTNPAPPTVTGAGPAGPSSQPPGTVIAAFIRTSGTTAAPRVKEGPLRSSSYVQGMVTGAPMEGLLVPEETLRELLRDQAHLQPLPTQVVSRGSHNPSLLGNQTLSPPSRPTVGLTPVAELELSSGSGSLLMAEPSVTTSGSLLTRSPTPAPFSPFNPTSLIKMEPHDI
sequence,measurement,setting,value
CCCCCC,binding signal,ELF4,"1.16 fold enrichment (6-mer frequency, TF over GST control)"
same,binding signal,ETV2,"1.26 fold enrichment (6-mer frequency, TF over GST control)"
same,binding signal,ELF3,"1.28 fold enrichment (6-mer frequency, TF over GST control)"
same,binding signal,ETV1,"1.11 fold enrichment (6-mer frequency, TF over GST control)"
same,binding signal,ERF,"1.05 fold enrichment (6-mer frequency, TF over GST control)"
same,binding signal,ETV3L,"1.07 fold enrichment (6-mer frequency, TF over GST control)"
same,binding signal,ETS2,"1.1 fold enrichment (6-mer frequency, TF over GST control)"
same,binding signal,ETV7,"1.13 fold enrichment (6-mer frequency, TF over GST control)"
same,binding signal,ETV3,"1.14 fold enrichment (6-mer frequency, TF over GST control)"
same,binding signal,ETV6,"1.06 fold enrichment (6-mer frequency, TF over GST control)"

# — publication PMC7862700, “An all-to-all approach to the identification of sequence-specific readers for epigenetic DNA modifications on cytosine”
